For some of these results: Potency and affinity values are given separately.

Among the data in ChEMBL document CHEMBL3988442, “University of Dundee, Small-Polar-MMV Screening Library” (2021) are Percent Effect values, retold here.

Common to all, as to parameters: scale not given: direction of the effect not stated beside the values
Assay [1] addresses Protein translocase subunit SecA (Escherichia coli (strain K12)) (UniProt P10408). In words: Assay to Identify E. coli SecA ATPase Inhibitors. The settings on record: 30 µM. It counts as functional.
Assay [2] has as its target T1, Ubiquitin-activating enzyme e1, putative (Leishmania donovani (strain BPK282A1)) (UniProt E9BSI1).
T1 sequence (whole entry): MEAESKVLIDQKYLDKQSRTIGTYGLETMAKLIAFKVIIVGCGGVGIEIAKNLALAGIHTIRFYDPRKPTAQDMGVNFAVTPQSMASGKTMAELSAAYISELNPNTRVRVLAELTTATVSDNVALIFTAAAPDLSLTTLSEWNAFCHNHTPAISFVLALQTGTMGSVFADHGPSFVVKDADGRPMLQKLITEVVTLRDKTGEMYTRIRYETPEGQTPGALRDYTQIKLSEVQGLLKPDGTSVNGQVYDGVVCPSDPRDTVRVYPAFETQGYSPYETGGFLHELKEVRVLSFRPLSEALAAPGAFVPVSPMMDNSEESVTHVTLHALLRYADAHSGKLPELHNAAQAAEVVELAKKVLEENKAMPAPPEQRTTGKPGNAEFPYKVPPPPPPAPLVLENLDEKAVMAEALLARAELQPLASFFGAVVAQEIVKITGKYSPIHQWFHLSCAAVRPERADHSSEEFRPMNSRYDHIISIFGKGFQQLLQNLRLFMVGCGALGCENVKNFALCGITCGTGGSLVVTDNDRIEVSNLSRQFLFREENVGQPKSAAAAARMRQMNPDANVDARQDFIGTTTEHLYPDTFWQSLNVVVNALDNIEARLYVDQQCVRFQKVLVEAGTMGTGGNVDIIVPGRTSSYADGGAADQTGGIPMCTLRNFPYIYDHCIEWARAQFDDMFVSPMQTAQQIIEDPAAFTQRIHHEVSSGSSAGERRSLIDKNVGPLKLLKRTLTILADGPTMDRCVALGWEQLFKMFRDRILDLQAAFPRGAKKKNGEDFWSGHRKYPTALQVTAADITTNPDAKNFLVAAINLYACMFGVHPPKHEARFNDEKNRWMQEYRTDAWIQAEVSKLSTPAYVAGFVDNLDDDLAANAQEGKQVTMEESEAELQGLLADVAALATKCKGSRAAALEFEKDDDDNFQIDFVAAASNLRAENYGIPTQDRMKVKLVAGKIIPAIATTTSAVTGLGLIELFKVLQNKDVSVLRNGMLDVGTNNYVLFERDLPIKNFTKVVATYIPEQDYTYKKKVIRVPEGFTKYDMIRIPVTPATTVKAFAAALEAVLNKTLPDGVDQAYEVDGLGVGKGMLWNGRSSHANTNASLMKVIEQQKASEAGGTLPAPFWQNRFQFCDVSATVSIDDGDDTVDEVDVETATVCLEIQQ
Nature of the assay: Leishmania donovani Ubiquitin Activating Enzyme (LdE1). The class given is functional. The settings on record: 30 µM.

Assay [3] concerns the target AMP-activated protein kinase, AMPK (Homo sapiens) (UniProt P54646+O43741+P54619+Q9UGJ0+Q9Y478+Q13131+Q9UGI9). Nature of the assay: AMP-dependent Kinase enzyme assay. An in vitro enzyme assay that detects ADP turnover that is directly proportional to AMPK activity. This uses naive AMPK that is activated during the assay with MK-8722. It counts as functional. The settings on record: 30 µM.

In assay [4] the target is Sialic acid-binding Ig-like lectin 9 (Homo sapiens) (UniProt Q9Y336). Nature of the assay: Hs-Siglec9 ALPHAscreen SOP 20170721. The settings on record: 10 µM. Background: Bead proximity is the source of the signal in Alpha formats.
A further assay deals with Trypanosoma cruzi. Nature of the assay: Trypanosoma cruzi phosphomannomutase and mannose-1-phosphate guanylyltransferase assay. The class given is functional. The settings on record: 10 µM.
The target in assay [5] is T2, Arginase-2, mitochondrial (Homo sapiens) (UniProt P78540).
T2 sequence (whole entry): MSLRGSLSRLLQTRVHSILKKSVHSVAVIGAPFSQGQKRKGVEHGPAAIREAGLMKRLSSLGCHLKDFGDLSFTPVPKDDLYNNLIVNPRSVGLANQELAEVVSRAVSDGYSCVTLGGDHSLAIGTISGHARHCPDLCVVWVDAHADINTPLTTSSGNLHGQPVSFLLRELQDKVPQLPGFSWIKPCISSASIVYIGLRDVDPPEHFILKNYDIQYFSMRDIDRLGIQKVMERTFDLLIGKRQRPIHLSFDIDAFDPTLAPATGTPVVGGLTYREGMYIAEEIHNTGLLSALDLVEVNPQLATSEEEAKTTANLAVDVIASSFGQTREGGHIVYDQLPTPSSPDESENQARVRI
Nature of the assay: in vitro enzyme assay to detect the production of urea directly proportional to the activity of Arginase II. Further: in the data most compounds retested in dose-response had high values. It counts as functional. Particulars: 33.3 µM.

The target in assay [6] is T3, Proteasome subunit beta (Trypanosoma cruzi) (UniProt O96673).
T3 sequence (whole entry): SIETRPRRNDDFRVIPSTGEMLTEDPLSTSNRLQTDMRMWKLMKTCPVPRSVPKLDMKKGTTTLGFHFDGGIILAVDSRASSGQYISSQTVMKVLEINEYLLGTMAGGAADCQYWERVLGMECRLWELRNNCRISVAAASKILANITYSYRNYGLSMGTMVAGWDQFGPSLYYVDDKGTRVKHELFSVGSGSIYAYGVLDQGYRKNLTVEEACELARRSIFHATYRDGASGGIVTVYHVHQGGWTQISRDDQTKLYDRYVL
Nature of the assay: Trypanosoma cruzi proteasome chymotrypsin-like activity (TcProtChymo) assay. Further: in the data most compounds retested in dose-response had high values. Particulars: 9.37 µM. The class given is functional.

The species entered for the next assay is Homo sapiens. Nature of the assay: To identify inhibition of the IFN signalling (Jak-Stat) pathway via expression of an eGFP reporter gene under the control of an IFN-stimulated response element (ISRE) containing MxA promoter. The class given is functional. Particulars: 30 µM.
The target in assay [7] is T4, Tyrosyl-tRNA synthetase, putative (Trypanosoma cruzi (strain CL Brener)) (UniProt Q4DSP6).
T4 sequence (whole entry): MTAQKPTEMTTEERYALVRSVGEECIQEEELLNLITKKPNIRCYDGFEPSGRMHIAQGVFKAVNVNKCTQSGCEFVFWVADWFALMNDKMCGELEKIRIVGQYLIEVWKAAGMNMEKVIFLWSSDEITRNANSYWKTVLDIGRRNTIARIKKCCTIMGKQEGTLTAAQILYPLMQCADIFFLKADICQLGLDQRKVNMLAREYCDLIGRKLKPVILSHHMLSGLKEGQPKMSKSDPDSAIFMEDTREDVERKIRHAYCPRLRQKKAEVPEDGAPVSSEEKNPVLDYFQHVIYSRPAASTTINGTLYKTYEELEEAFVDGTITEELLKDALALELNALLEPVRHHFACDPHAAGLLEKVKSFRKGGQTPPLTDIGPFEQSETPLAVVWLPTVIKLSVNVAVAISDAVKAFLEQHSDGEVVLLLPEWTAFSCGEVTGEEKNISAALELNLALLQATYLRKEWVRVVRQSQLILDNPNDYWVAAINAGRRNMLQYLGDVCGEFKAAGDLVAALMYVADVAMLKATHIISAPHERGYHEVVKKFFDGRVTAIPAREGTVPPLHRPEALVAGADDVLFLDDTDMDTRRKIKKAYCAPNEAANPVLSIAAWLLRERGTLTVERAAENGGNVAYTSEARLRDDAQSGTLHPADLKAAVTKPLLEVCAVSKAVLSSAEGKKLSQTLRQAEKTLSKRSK
In words: Trypanosoma cruzi tyrosyl tRNA synthetase (TcYRS) _High Tyrosine SOP. Further: in the data most compounds retested in dose-response had high values. The class given is functional. Particulars: 30 µM.

Assay [8] addresses T4, Tyrosyl-tRNA synthetase, putative (Trypanosoma cruzi (strain CL Brener)). Nature of the assay: Trypanosoma cruzi tyrosyl tRNA synthetase (TcYRS) SOP. The settings on record: 30 µM. The class given is functional.
Assay [9] concerns the target Chromo domain-containing protein 1 (Saccharomyces cerevisiae (strain ATCC 204508 / S288c) (Baker's yeast)) (UniProt P32657). In words: ScCHD-1 Enzyme Inhibition Assay. Further: in the data most compounds retested in dose-response had high values. The settings on record: 30 µM. The class given is functional.

Sialic acid-binding Ig-like lectin 9 (Homo sapiens), sequence (Q9Y336 whole entry): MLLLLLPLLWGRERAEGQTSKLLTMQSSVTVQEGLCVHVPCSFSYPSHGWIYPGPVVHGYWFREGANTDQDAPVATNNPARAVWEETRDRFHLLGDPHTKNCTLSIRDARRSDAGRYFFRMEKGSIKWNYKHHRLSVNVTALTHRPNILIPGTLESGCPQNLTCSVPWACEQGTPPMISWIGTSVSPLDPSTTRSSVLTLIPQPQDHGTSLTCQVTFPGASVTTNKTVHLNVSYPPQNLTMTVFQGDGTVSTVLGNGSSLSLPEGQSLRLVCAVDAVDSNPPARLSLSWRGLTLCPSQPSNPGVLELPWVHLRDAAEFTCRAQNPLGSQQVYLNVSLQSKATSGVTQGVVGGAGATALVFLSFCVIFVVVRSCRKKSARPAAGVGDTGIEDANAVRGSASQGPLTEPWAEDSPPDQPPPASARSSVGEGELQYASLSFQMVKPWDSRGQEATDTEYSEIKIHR
Protein translocase subunit SecA (Escherichia coli (strain K12)), sequence (P10408 whole entry): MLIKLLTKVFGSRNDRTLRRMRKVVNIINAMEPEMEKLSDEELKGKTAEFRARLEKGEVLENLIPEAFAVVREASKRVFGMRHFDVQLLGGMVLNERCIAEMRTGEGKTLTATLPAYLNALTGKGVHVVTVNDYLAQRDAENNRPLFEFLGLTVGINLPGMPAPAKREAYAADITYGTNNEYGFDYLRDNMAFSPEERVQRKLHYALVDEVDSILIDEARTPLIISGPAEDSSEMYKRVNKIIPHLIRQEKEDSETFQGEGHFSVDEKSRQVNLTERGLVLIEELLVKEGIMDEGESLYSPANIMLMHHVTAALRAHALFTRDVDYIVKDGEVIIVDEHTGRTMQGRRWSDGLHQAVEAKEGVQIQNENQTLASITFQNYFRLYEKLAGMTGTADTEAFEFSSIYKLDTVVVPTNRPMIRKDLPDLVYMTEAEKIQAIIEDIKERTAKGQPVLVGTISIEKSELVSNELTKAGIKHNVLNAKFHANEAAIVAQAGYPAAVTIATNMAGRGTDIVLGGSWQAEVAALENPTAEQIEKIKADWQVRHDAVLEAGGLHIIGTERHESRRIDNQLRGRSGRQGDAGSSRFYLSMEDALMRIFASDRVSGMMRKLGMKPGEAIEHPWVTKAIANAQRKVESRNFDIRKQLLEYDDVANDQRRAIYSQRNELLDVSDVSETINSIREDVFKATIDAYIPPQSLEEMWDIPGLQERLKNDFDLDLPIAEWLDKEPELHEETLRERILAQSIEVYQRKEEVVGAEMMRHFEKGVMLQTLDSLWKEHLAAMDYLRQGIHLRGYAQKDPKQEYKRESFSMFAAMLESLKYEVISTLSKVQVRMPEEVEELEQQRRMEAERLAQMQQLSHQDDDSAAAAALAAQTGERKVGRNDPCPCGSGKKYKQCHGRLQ
Chromo domain-containing protein 1 (Saccharomyces cerevisiae (strain ATCC 204508 / S288c) (Baker's yeast)), sequence (P32657 whole entry, the tested form may be a part): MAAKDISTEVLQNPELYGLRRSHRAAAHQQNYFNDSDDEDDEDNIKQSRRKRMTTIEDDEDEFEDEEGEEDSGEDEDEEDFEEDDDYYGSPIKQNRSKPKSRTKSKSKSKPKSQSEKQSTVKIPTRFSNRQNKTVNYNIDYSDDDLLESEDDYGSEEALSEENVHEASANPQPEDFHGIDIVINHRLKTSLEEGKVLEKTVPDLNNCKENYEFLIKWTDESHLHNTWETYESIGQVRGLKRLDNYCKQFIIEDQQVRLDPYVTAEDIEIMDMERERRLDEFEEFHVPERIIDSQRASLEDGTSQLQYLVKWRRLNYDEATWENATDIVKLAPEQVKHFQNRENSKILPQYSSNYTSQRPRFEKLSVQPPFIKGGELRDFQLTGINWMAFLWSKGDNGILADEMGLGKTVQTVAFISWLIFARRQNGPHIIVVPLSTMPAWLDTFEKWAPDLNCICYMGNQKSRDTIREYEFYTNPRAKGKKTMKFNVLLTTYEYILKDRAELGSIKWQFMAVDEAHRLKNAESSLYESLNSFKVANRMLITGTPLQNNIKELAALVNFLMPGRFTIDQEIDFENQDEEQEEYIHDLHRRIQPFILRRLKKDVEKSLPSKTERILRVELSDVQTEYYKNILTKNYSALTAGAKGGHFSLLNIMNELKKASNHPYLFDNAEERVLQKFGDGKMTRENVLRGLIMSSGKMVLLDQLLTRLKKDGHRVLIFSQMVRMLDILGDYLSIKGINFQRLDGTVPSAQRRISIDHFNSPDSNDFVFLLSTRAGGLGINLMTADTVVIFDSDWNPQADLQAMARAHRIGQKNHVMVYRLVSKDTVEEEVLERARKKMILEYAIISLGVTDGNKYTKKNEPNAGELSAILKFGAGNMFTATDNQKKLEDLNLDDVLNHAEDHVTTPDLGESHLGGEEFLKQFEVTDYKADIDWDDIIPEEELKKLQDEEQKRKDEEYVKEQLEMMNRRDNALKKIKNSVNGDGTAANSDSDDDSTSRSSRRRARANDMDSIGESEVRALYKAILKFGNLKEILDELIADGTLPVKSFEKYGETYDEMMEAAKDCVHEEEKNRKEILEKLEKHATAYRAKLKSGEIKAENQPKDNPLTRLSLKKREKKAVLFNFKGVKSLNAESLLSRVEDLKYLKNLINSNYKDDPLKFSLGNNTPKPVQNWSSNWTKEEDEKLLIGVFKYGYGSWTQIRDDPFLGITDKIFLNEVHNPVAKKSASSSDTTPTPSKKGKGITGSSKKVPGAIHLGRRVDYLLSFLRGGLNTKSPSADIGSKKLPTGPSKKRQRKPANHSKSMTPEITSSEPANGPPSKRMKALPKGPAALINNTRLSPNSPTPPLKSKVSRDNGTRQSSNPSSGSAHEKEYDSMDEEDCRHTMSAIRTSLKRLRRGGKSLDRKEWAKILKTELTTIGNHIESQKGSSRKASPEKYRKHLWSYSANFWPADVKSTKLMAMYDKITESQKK

As to `CCN1CCN(CC(O)c2ccc(OC(F)(F)F)cc2)CC1` (stereo unspecified), the Percent Effect is -9.59% in [1]; 16.2% in [2]; -17.6% in [3]; 27.4% in [4]; 9.34% in the assay on Trypanosoma cruzi; -19.6% in assay [5]. Besides, the Percent Effect in assay [6] is 9.73%; in the assay listed under Homo sapiens, 0.571%; in assay [7] it was 6.4%; in assay [8], 18.5%; in assay [9], -20.3%.

`Cc1ccc(CN2CCCC3(CCN(S(=O)(=O)N(C)C)C3)C2)o1` (stereo unspecified): the Percent Effect in [1] was -4.24%; in assay [2], 10.7%; in assay [3] it was 11.3%; in assay [4], 7.3%; with Trypanosoma cruzi it was -2.17%; in assay [5] it was 3.03%. Further, the Percent Effect is 13.7% in assay [6]; 9.85% in the assay listed under Homo sapiens; 7.45% in assay [7]; 19.2% in assay [8]; -3.25% in assay [9].

For the compound `CCOC1CCN(C(=O)c2cnn(-c3ccccc3Cl)c2)CC1`, the Percent Effect was -4.12% in assay [1]; 8.11% in assay [2]; -9.38% in [3]; 9.51% in [4]; 0.283% in the assay with Trypanosoma cruzi; 0.802% in [5]. Also, the Percent Effect in [6] is 2.34%; in the assay filed under Homo sapiens, 4.91%; in assay [7], 6.4%; in assay [8], 16.1%; in [9], -0.798%.

`CN(CCO)C(=O)c1coc(CN2CCN(c3ccccc3F)CC2)n1`: the Percent Effect in assay [1] was -2.04%; in [2], 13.3%; in assay [3], -1.48%; in assay [4], 17.7%; with Trypanosoma cruzi, -0.0974%; in assay [5] it was 49.5%. In addition, the Percent Effect in assay [6] is 20.2%; in the assay listed under Homo sapiens, 11.4%; in [7], 6.01%; in assay [8], 21%; in [9] it was 97.1%.

Turning to `CN(Cc1ccc(F)cc1)C(=O)NCC1(N2CCOCC2)CCSC1` (stereo unspecified), the Percent Effect is 2.92% in assay [1]; 16.2% in [2]; -0.11% in assay [3]; 22.3% in [4]; 2.12% in the assay on Trypanosoma cruzi; 1.43% in assay [5]. Further, the Percent Effect in [6] was 15.9%; in the assay listed under Homo sapiens, 14.5%; in [7], 3.7%; in [8], 17.1%; in assay [9], -8.64%.

As to `COc1ccc(-n2nnc(C(=O)NC(C)C)c2C2CC2)cc1`, the Percent Effect in assay [1] was -1.4%; in assay [2] it was 1.39%; in assay [3] it was -9.18%; in assay [4], 9.95%; in the assay on Trypanosoma cruzi, 4.96%; in [5], 15%. In addition, the Percent Effect in [6] was 4.21%; in the assay listed under Homo sapiens, 9.68%; in assay [7], 0%; in assay [8], 0%; in assay [9], -0.372%.

`O=C(NCCCn1ccnc1)N1CCCC1c1ccncc1` (stereo unspecified): the Percent Effect was -1.66% in [1]; -2.67% in assay [2]; -1.97% in [3]; -2.62% in assay [4]; -5.36% with Trypanosoma cruzi; 1.56% in assay [5]. Moreover, the Percent Effect in assay [6] was -1.57%; in the assay listed under Homo sapiens it was -1.17%; in [7], -0.546%; in [8] it was 1.24%; in assay [9] it was 5.86%.

`CCn1ncnc1C(NC(=O)CC1CCN(C(C)C)CC1)C1CC1` (stereo unspecified): the Percent Effect in assay [1] was -12.1%; in assay [2], -2.7%; in assay [3], -3.06%; in [4] it was -6.3%; in the assay with Trypanosoma cruzi, -6.16%; in assay [5] it was -1.74%. The Percent Effect in assay [6] is 3.18%; in the assay filed under Homo sapiens, -5.64%; in assay [7], -2.15%; in assay [8] it was 1.24%; in assay [9], -3.37%.

As to `CCO[C@@H]1CCN(C(=O)c2cscn2)[C@@H]1Cc1cnn(C)c1`, the Percent Effect is -1.12% in assay [1]; 0% in assay [2]; 9.65% in [3]; 4.98% in assay [4]; -5.12% in the assay on Trypanosoma cruzi; 2.1% in assay [5]. In addition, the Percent Effect in assay [6] is -1.15%; in the assay listed under Homo sapiens it was 1.8%; in [7] it was 2.13%; in [8] it was 3.85%; in assay [9], 1.69%.

Regarding `CCC(CNC(=O)c1ccc(=O)[nH]n1)N1CCc2ccccc2C1` (stereo unspecified), the Percent Effect in assay [1] is 0.395%; in assay [2], 13.5%; in assay [3], -10.4%; in assay [4] it was 10.4%; in the assay with Trypanosoma cruzi, 3.48%; in [5], 11.4%. The Percent Effect is 17.9% in [6]; 2.58% in the assay filed under Homo sapiens; 7.94% in assay [7]; 12.2% in assay [8]; -3.16% in assay [9].

As to `c1csc(N2CCCN(Cc3nc(C4CC4)no3)CC2)n1`, the Percent Effect in assay [1] is -5.91%; in [2], 10.4%; in [3] it was -4.1%; in assay [4], 9.22%; with Trypanosoma cruzi, -0.749%; in assay [5], -2.49%. Besides, the Percent Effect in assay [6] was -1.18%; in the assay listed under Homo sapiens, 19%; in assay [7], 5.83%; in [8] it was 14.6%; in assay [9], 5.76%.
